These sequences were tested against T1, ELK1 (Homo sapiens, UniProt P19419 1-428) (assay: DAPPL (digital affinity profiling via proximity ligation, sequencing); 10 mM Tris-HCl pH 7.5, 50 mM NaCl, 1 mM DTT, 4% glycerol, room temperature, 30 min; GST-TFs on glutathione beads, 16-mer random dsDNA library, 0.1% formaldehyde crosslink after washing; high values mean tight binding). Conditions: protein: recombinant; tags: N-terminal GST; dsDNA, one strand shown.
T1 sequence: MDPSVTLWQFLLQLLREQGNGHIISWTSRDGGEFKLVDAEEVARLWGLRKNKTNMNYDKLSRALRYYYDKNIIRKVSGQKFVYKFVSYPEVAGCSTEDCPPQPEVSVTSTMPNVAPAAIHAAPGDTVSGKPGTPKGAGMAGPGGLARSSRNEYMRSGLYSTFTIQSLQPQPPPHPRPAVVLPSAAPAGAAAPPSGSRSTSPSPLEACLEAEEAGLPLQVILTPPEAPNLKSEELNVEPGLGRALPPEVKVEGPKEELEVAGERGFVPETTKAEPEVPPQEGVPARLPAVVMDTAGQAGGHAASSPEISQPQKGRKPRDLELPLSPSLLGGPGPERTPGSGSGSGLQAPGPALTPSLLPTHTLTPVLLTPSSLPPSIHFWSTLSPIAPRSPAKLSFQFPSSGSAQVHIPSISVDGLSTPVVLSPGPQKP
How it was run: (§1)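 Each value of binding signal is a hexamer's read frequency for a factor divided by the same hexamer's frequency in the tag-only sample. Barcoded, bead-captured GST fusions of human transcription factors made in yeast were pooled with that sample and incubated with 200 nmole of a random double-stranded 16-mer DNA library in Tris/NaCl/DTT/glycerol buffer at room temperature for 30 min. Washing, 0.1% formaldehyde crosslinking, proximity ligation, PCR and Illumina NextSeq500 sequencing followed.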
For GTCCCG, the binding signal was 1.2 fold enrichment (6-mer frequency, TF over GST control). For ACCTGA, the binding signal was 1.12 fold enrichment (6-mer frequency, TF over GST control). In the case of TACGCA, the binding signal is reported as 1.2 fold enrichment (6-mer frequency, TF over GST control). For CACGCG, the binding signal was 1.15 fold enrichment (6-mer frequency, TF over GST control). For GTTCCC, the binding signal was 1.27 fold enrichment (6-mer frequency, TF over GST control). With CCACTG the binding signal was 1.11 fold enrichment (6-mer frequency, TF over GST control). For TTATAG, the binding signal was 1.09 fold enrichment (6-mer frequency, TF over GST control). In the case of CCGGCA, the binding signal is reported as 1.37 fold enrichment (6-mer frequency, TF over GST control). CTTTAG was tested, and the binding signal was 1.31 fold enrichment (6-mer frequency, TF over GST control). For TCCGGA, the binding signal was 2.53 fold enrichment (6-mer frequency, TF over GST control). ATGTCA was tested, and the binding signal was 1.1 fold enrichment (6-mer frequency, TF over GST control). With AATTCT the binding signal was 1.22 fold enrichment (6-mer frequency, TF over GST control). With TCTGAC the binding signal was 1.19 fold enrichment (6-mer frequency, TF over GST control). With GAATCC the binding signal was 1.09 fold enrichment (6-mer frequency, TF over GST control). CGTCCC was tested, and the binding signal was 1.39 fold enrichment (6-mer frequency, TF over GST control). TCTTCA was tested, and the binding signal was 1.19 fold enrichment (6-mer frequency, TF over GST control). In the case of AACTAT, the binding signal is reported as 1.36 fold enrichment (6-mer frequency, TF over GST control). With CGAAGC the binding signal was 1.36 fold enrichment (6-mer frequency, TF over GST control). With CCTGCC the binding signal was 1.34 fold enrichment (6-mer frequency, TF over GST control). With ATTGCT the binding signal was 1.19 fold enrichment (6-mer frequency, TF over GST control).

The sequences below were run against T2, GABPA (Homo sapiens, UniProt Q06546 1-454) in the same assay as above. Conditions: protein: recombinant; tags: N-terminal GST; dsDNA, one strand shown.
T2 sequence: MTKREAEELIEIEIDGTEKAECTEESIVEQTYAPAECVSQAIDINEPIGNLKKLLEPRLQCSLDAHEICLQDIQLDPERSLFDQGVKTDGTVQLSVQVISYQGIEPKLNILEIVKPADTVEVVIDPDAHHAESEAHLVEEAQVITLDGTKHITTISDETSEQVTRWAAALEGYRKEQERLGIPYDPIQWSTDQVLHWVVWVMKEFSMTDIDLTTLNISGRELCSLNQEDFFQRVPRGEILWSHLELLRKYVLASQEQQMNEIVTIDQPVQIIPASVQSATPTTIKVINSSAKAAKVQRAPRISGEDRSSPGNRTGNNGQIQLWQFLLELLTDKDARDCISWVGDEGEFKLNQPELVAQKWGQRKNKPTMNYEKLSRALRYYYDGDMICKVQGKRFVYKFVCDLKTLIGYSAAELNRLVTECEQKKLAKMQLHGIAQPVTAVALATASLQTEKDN
How it was run: as §1
TAGAAA was tested, and the binding signal was 1.02 fold enrichment (6-mer frequency, TF over GST control). In the case of GTTTTG, the binding signal is reported as 1.2 fold enrichment (6-mer frequency, TF over GST control). With TCCGTC the binding signal was 1.29 fold enrichment (6-mer frequency, TF over GST control). CAAACT was tested, and the binding signal was 1.21 fold enrichment (6-mer frequency, TF over GST control). With GACTAC the binding signal was 1.15 fold enrichment (6-mer frequency, TF over GST control). In the case of ACTCAT, the binding signal is reported as 1.36 fold enrichment (6-mer frequency, TF over GST control). For TATAGA, the binding signal was 1.12 fold enrichment (6-mer frequency, TF over GST control). In the case of TTAAAT, the binding signal is reported as 1.1 fold enrichment (6-mer frequency, TF over GST control). With TCGTTC the binding signal was 1.33 fold enrichment (6-mer frequency, TF over GST control). TGTAGC was tested, and the binding signal was 1.16 fold enrichment (6-mer frequency, TF over GST control). In the case of CACATT, the binding signal is reported as 1.2 fold enrichment (6-mer frequency, TF over GST control). CAGCTT was tested, and the binding signal was 1.22 fold enrichment (6-mer frequency, TF over GST control). In the case of AATTCA, the binding signal is reported as 1.35 fold enrichment (6-mer frequency, TF over GST control). In the case of ATGGAC, the binding signal is reported as 1.21 fold enrichment (6-mer frequency, TF over GST control). In the case of TACTCG, the binding signal is reported as 1.34 fold enrichment (6-mer frequency, TF over GST control). With TGGTAG the binding signal was 1.08 fold enrichment (6-mer frequency, TF over GST control). In the case of GGTACT, the binding signal is reported as 1.31 fold enrichment (6-mer frequency, TF over GST control). TAGAAG was tested, and the binding signal was 1.15 fold enrichment (6-mer frequency, TF over GST control). In the case of CTAGGC, the binding signal is reported as 1.23 fold enrichment (6-mer frequency, TF over GST control). For CGCTCT, the binding signal was 1.34 fold enrichment (6-mer frequency, TF over GST control). In the case of GTCCCG, the binding signal is reported as 1.21 fold enrichment (6-mer frequency, TF over GST control). For ACCTGA, the binding signal was 1.03 fold enrichment (6-mer frequency, TF over GST control). With TACGCA the binding signal was 1.11 fold enrichment (6-mer frequency, TF over GST control). In the case of CACGCG, the binding signal is reported as 1.23 fold enrichment (6-mer frequency, TF over GST control). GTTCCC was tested, and the binding signal was 1.33 fold enrichment (6-mer frequency, TF over GST control). CCACTG was tested, and the binding signal was 1.25 fold enrichment (6-mer frequency, TF over GST control). With TTATAG the binding signal was 1.22 fold enrichment (6-mer frequency, TF over GST control). In the case of CCGGCA, the binding signal is reported as 1.39 fold enrichment (6-mer frequency, TF over GST control). CTTTAG was tested, and the binding signal was 1.21 fold enrichment (6-mer frequency, TF over GST control). With TCCGGA the binding signal was 2.37 fold enrichment (6-mer frequency, TF over GST control). ATGTCA was tested, and the binding signal was 1.14 fold enrichment (6-mer frequency, TF over GST control). With AATTCT the binding signal was 1.38 fold enrichment (6-mer frequency, TF over GST control). With TCTGAC the binding signal was 1.24 fold enrichment (6-mer frequency, TF over GST control). In the case of GAATCC, the binding signal is reported as 1.08 fold enrichment (6-mer frequency, TF over GST control). For CGTCCC, the binding signal was 1.42 fold enrichment (6-mer frequency, TF over GST control). TCTTCA was tested, and the binding signal was 1.16 fold enrichment (6-mer frequency, TF over GST control). For AACTAT, the binding signal was 1.38 fold enrichment (6-mer frequency, TF over GST control). For CGAAGC, the binding signal was 1.36 fold enrichment (6-mer frequency, TF over GST control). CCTGCC was tested, and the binding signal was 1.25 fold enrichment (6-mer frequency, TF over GST control). ATTGCT was tested, and the binding signal was 1.27 fold enrichment (6-mer frequency, TF over GST control).
